Source: PubChem (National Center for Advancing Translational Sciences (NCATS))
An excerpt weighted towards active compounds, which were near 9% of everything screened.
LMNA splice mod: qHTS Assay for Modulators of Lamin A Splicing; 0.01% of 200,000 active; HeLa LMNA splicing GFP/RFP minigene ratio, 48 h; Potency, µM (series often up to 46.1 µM), usual class: inhibitors; active means well fitted inhibition curve with a large enough effect in the signal ratio, with a control signal flat, not every such curve was filed as active; inconclusive means small, poorly fitted or top-dose-only effect, or effect the other way, or a change in a side signal; the % refers to the signal ratio
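S3 HeLa stable clones carrying a lamin A-EGFP splicing minigene plus DsRed2 were seeded at 600 cells/well in Opti-MEM with 2% FBS, pin-dosed and incubated 48 h at 37°C. Acumen cytometry (488 nm) gave the GFP/RFP total-intensity ratio.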
IMPase Li inh: qHTS Assay for Identifying the Cell-Membrane Permeable IMPase Inhibitors: Potentiation with Lithium | CHO-M1 cells, IP1 TR-FRET (IP-One), carbachol + lithium | Potency, µM (series often up to 59.4 µM), actives largely listed as inhibitors | 0.35% of 210,000 active; active means well fitted curve in the direction sought with a large enough effect; inconclusive means small, poorly fitted or top-dose-only effect, or another doubt; inactive means no such curve, though single readings can be large; an effect the other way counts as inactive or inconclusive;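 further: IP1 builds up when IMPase is blocked and the TR-FRET signal falls; nearly all actives have a fitted effect of over 50% in size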
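Concentration–response in CHO-M1 cells, lithium-potentiated; 30 min at 37C. IP1 detected by competitive TR-FRET after 10 min lysis at RT. Hill-fitted AC50.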
HPGD block: qHTS Assay for Inhibitors of HPGD (15-Hydroxyprostaglandin Dehydrogenase); purified HPGD, NADH fluorescence kinetic, PGE2 substrate; 4.3% of 150,000 active; 15-hydroxyprostaglandin dehydrogenase [NAD(+)] (Homo sapiens), P15428; Potency, µM, actives largely listed as inhibitors; AID 894, 2007
Target sequence (P15428 whole entry, looked up): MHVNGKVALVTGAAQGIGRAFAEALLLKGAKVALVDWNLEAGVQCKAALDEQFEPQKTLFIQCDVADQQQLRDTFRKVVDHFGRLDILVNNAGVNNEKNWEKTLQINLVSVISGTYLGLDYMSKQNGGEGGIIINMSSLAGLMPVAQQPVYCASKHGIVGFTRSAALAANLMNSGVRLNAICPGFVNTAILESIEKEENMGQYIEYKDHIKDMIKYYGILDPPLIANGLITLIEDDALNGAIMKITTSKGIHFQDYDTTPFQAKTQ
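20 nM HPGD preincubated 15 min at room temperature with compound in 50 mM Tris-HCl pH 8, 0.01% Tween 20. Started with 1 mM NAD+ and 30 uM prostaglandin E2; NADH fluorescence (360/450 nm) read 5 times over 30-s intervals, last minus first.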
ALDH1A1 inh: qHTS Assay for Inhibitors of Aldehyde Dehydrogenase 1 (ALDH1A1); Aldehyde dehydrogenase 1A1 (Homo sapiens), P00352; Purified ALDH1A1, NADH fluorescence, propionaldehyde substrate; Potency, µM (series often up to 75.3 µM), actives largely listed as inhibitors; 7.3% of 220,000 active
Target sequence (P00352 whole entry, looked up): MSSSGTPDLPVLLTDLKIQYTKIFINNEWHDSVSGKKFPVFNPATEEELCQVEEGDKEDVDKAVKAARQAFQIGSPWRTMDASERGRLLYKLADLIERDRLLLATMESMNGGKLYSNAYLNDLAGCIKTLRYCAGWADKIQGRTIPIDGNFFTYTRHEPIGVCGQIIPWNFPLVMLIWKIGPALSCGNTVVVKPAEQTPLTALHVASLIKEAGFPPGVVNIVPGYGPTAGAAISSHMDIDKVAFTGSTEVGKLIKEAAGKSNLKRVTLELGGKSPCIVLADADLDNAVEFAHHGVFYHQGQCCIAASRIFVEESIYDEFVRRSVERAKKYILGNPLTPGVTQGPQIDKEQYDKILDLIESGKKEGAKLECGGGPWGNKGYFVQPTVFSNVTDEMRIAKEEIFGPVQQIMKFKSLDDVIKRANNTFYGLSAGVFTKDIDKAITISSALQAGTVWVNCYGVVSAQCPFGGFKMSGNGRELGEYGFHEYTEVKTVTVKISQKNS
Luc counter: Counterscreen for Luciferase (Kinase-Glo TM) Inhibition; Luciferin 4-monooxygenase (Photuris pensylvanica), Q27757; Kinase-Glo luciferase, ATP luminescence, 8 min; Potency, µM (titrated, usually from 38.3 µM), usual class: inhibitors; 0.28% of 200,000 active; AID 1379, 2008; active means well fitted curve in the direction sought with a large enough effect; inconclusive means small, poorly fitted or top-dose-only effect, or another doubt; inactive means no such curve, though single readings can be large; an effect the other way counts as inactive or inconclusive; further: nearly all actives have a fitted effect of over 60% in size
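Compound is pinned into ATP-containing buffer (10 uM ATP, imidazole pH 7.2, 7 mM MgCl2). Kinase-Glo luciferase reagent is then added. Light output is recorded following an 8-min room-temperature incubation.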
Of the large screens only hits and unclear results are named; the others gave an inactive call; ! = not confirmed by another sample. Unless noted, the call rests on the fitted dose curve; in most records, active means well fitted inhibition curve with a large enough effect (not every such curve was filed as active); inconclusive means small, poorly fitted or top-dose-only effect, or another doubt; inactive means no such curve, though single readings can be large or run the other way.

Cc1cc(O)c2c(c1)C(=O)c1cccc(O)c1C2=O	LMNA splice mod inconclusive, ALDH1A1 inh 13µM!
COc1ccc(/C=C(\C#N)C(=O)N2CCOCC2)cc1Br	HPGD block 16µM, ALDH1A1 inh inconclusive
COc1cccc([C@@H]2Oc3ccc(Br)cc3C[C@H]2O)c1	none (no result: LMNA splice mod)
CCC(c1nnnn1Cc1ccc(F)cc1)N(CCCO)Cc1cc2cc3c(cc2[nH]c1=O)OCO3 (stereo not given)	none
Cc1ccc(C(=O)CSc2n[nH]c(-c3ccco3)n2)cc1C	HPGD block 5µM, ALDH1A1 inh inconclusive
Cc1c(C(c2ccc(N(C)C)cc2)c2c(C)n(C)n(-c3ccccc3)c2=O)c(=O)n(-c2ccccc2)n1C	ALDH1A1 inh 18µM (no result: LMNA splice mod, HPGD block)
C[C@@H](C(=O)NCc1ccccn1)[C@H]1C[C@]1(C)[C@H](NC(=O)OCc1ccccc1)c1ccccc1	ALDH1A1 inh 31.6µM!
CCCNC(=O)C1CCN(c2ccc(S(=O)(=O)N3CCOCC3)cc2Cl)CC1	LMNA splice mod inconclusive, HPGD block 16µM
Fc1ccc(NC(=S)Nc2cccnc2)c(F)c1F	ALDH1A1 inh inconclusive (no result: HPGD block)
O=C(CNCc1cccs1)Nc1ccc(S(=O)(=O)N2CCCCC2)cc1	ALDH1A1 inh inconclusive (no result: HPGD block)
C[C@H]1Cc2c(COc3ccccc3)nc3c(c2CO1)CN(C(=O)Cc1cccs1)CC3	LMNA splice mod inconclusive
Cc1ccccc1-c1ccc2ncnc(N3CCOCC3)c2c1	LMNA splice mod inconclusive, ALDH1A1 inh 22µM (no result: HPGD block, Luc counter)
Cc1cc(C)nc(SCc2ccc(C(=O)NN=C3C4CC5CC(C4)CC3C5)cc2)n1	ALDH1A1 inh 3.5µM
O=C(CSc1nc2ccccc2nc1Cc1ccccc1)NCc1ccccc1Cl	none (no result: IMPase Li inh, HPGD block, ALDH1A1 inh, Luc counter)
CC[n+]1c(/C=C2\C=C(C)CC(C)(C)C2)sc2ccccc21	LMNA splice mod inconclusive, ALDH1A1 inh inconclusive
Cc1noc(C)c1-c1ccc2ncnc(N3CCOCC3)c2c1	LMNA splice mod 10µM (no result: HPGD block, Luc counter)
COc1cccc(OC)c1OCCCOc1ccc(C)cc1Br	LMNA splice mod inconclusive, HPGD block 22µM
CCN(Cc1ccccc1)C(=O)c1ccc(CNS(=O)(=O)c2ccc(C)cc2)cc1	LMNA splice mod inconclusive, HPGD block inconclusive, ALDH1A1 inh 2µM
CCOc1ccccc1OCCCOc1ccc([N+](=O)[O-])cc1Cl	LMNA splice mod inconclusive, ALDH1A1 inh inconclusive
COc1ccc(Cl)cc1NC(=O)CSc1nnc(CNC(=O)c2ccco2)o1	none (no result: LMNA splice mod, HPGD block)
Cc1noc(/C=C/c2ccccc2F)c1S(=O)(=O)N1CCC(C(=O)NCC(C)c2ccccc2)CC1 (stereo not given)	none (no result: IMPase Li inh, HPGD block, ALDH1A1 inh, Luc counter)
Nc1ccc(C(=O)n2c3ccccc3c3ccccc32)cc1	LMNA splice mod inconclusive, HPGD block 32µM, ALDH1A1 inh 11µM
CC1=C(C)C(=O)N(c2ccccn2)C1=O	none
CC(NC(=O)c1cc2ccccc2o1)C(=O)O (stereo not given)	ALDH1A1 inh 22µM
O=C(c1cc([N+](=O)[O-])ccc1N1CCCCC1)N1CCCC1	ALDH1A1 inh 28µM
COc1cc(C(=O)NCCc2c[nH]c3ccccc23)ccc1OCc1c(C)noc1C	none (no result: HPGD block)
Oc1c(C(c2ccccn2)N2CCC(Cc3ccccc3)CC2)cc(Cl)c2cccnc12 (stereo not given)	ALDH1A1 inh 5.6µM (no result: LMNA splice mod, HPGD block)
CCOC(=O)C(Oc1ccc(=O)n(-c2ccccc2)n1)C(C)=O (stereo not given)	ALDH1A1 inh 18µM
COC(=O)c1cccc(C#CC(NP(=O)(c2ccccc2)c2ccccc2)c2ccccc2)c1 (stereo not given)	ALDH1A1 inh 13µM (no result: LMNA splice mod)
CC(C)Nc1ncnc2c1cnn2-c1ccccc1	LMNA splice mod inconclusive, HPGD block inconclusive, ALDH1A1 inh inconclusive
CSc1nc2c(c(=O)[nH]1)CCCC2	none
COc1nnc(-c2ccc(N3CCCCC3)c(NC(C)=O)c2)c2ccccc12	none
CCCCNC(=S)N(C)/N=C/c1ccccc1C(=O)O	none
COc1ccc(N(C(=O)c2ccco2)S(=O)(=O)c2cccc([N+](=O)[O-])c2)cc1	HPGD block inconclusive
O=C1C=CC(=O)N1CCCCCCN1C(=O)C=CC1=O	LMNA splice mod inconclusive, HPGD block 2.2µM, ALDH1A1 inh 0.22µM
O=C(/C=C/c1cccc([N+](=O)[O-])c1)NC(=S)Nc1ccc(CN2CCOCC2)cc1	ALDH1A1 inh 3.2µM
O=Cc1ccc(Cl)cc1	none (no result: LMNA splice mod, Luc counter)
CC(=O)c1cc(C#N)c(SCC(=O)OC(C)C)nc1C	ALDH1A1 inh inconclusive
O=C(CN1CC(=O)Oc2ccccc21)OCC(=O)c1ccc(F)cc1	LMNA splice mod inconclusive, ALDH1A1 inh 20µM (no result: HPGD block)
CCC(=O)Nc1cccc(-n2nnnc2SCC(=O)c2ccc(C)c(C)c2)c1	LMNA splice mod inconclusive, ALDH1A1 inh inconclusive
O=C(c1cnccn1)N1CCC2(CCCN(Cc3nccs3)C2)CC1	none (no result: LMNA splice mod)
O=C(CN(c1ccc(Cl)cc1)S(=O)(=O)c1ccc(Cl)c([N+](=O)[O-])c1)NCCc1ccc(F)cc1	LMNA splice mod inconclusive
CN(C)S(=O)(=O)c1ccc(C(=O)OCC(=O)c2ccc3c(c2)NC(=O)CO3)cc1	LMNA splice mod inconclusive (no result: IMPase Li inh, HPGD block, Luc counter)
CCc1c(O)cc2n(c1=O)-c1ccc(Cl)cc1C2(C)C	LMNA splice mod inconclusive, ALDH1A1 inh 28µM
CC(C)(C)c1ccc(S(=O)(=O)NNC(=O)C2CCN(Cc3cccc(F)c3)CC2)cc1	ALDH1A1 inh 2.2µM (no result: LMNA splice mod, HPGD block)
COc1ccc(C(=O)/C=C\N2CCOCC2)cc1	ALDH1A1 inh 8.9µM
O=C(NCCc1ccccc1)C1CCN(S(=O)(=O)c2ccc(-n3cnnn3)cc2)CC1	ALDH1A1 inh 14µM
CC(C)C(NC(=O)c1ccc(F)cc1)C(=O)Nc1cccnc1 (stereo not given)	none (no result: LMNA splice mod, HPGD block)
CCC(=O)Nc1cccc(NC(=S)NC(=O)c2ccccc2Cl)c1	none
Fc1ccc(-n2c(-c3ccc4c(c3)OCO4)n[nH]c2=S)cc1Cl	HPGD block 10µM, ALDH1A1 inh inconclusive
COC(=O)Cn1nnc(-c2cccc(OC)c2)n1	none
O=C1ON=C(c2cccc([N+](=O)[O-])c2)/C1=C/c1ccc(O)cc1	ALDH1A1 inh 10µM (no result: HPGD block)
COc1cccc(OC)c1OCCCOc1ccc([N+](=O)[O-])cc1Cl	LMNA splice mod inconclusive, HPGD block 16µM
O=C(NCc1ccco1)c1cc2c(s1)CCCCC2	HPGD block 16µM, ALDH1A1 inh 28µM
Nc1c(S(=O)(=O)c2ccccc2)cnc2c(-c3ccc(F)cc3)cnn12	LMNA splice mod inconclusive, HPGD block inconclusive, ALDH1A1 inh inconclusive
